{"source": "PubChem BioAssay (NCATS)", "note": "Records with an inconclusive call do not appear. Values without a mark were called inactive. The source made the active and inactive calls. Calls follow the shape of the dose curve; as a rule, active = well fitted inhibition curve with a large enough effect; inconclusive = small, poorly fitted or top-dose-only effect; inactive = flat fitted curve, though single readings scatter. % is scaled to controls: 0 for no effect and ±100 for the full control effect."}
{"target": "Calcium and integrin-binding protein 1 (Homo sapiens) (UniProt Q99828)", "sequence (Q99828 whole entry, looked up)": "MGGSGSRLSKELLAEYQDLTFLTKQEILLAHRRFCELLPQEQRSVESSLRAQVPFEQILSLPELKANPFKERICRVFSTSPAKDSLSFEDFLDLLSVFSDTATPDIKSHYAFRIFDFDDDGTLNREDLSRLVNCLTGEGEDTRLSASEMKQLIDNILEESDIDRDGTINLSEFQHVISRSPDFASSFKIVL", "test": "Primary qHTS for Identification of Calcium Integrin Binding Protein 1 (CIB1) Competitor (AID 1508620);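 also: GST tagged CIB1 binding a fluorescein labelled alphaIIb integrin peptide tracer; top concentration of the series differs between compounds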", "conditions": "CIB1-GST / FITC-alphaIIb peptide fluorescence polarization; series mostly up to 57.7 µM; activity change, negative = inhibition: at the top concentration", "summary_of_the_method": "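CIB1-GST (1 uM final) and compound incubated 15 min at room temperature before adding FITC-alphaIIb peptide tracer (100 nM final). Competition for binding read by fluorescence polarization (ex 480, em 540) after another 15 min at room temperature.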", "units": {"activity change, negative = inhibition": "%"}}
{"molecule": "CN(C)CCC=C1c2ccccc2COc2ccc(CC(=O)O)cc21", "activity change, negative = inhibition": -0.379}
{"molecule": "C[C@H]1[C@H](NC(=O)C(=NOC(C)(C)C(=O)O)c2csc(N)n2)C(=O)N1S(=O)(=O)O", "activity change, negative = inhibition": 0.0975}
{"molecule": "CN(C)Cc1cccc(N=C(c2ccccc2)c2c(O)[nH]c3cc(C(=O)N(C)C)ccc23)c1", "activity change, negative = inhibition": 1.95}
{"molecule": "O=c1c(-c2ccc(O)cc2)coc2cc(OC3O[C@H](CO)[C@H](O)[C@H](O)[C@H]3O)cc(O)c12", "note": "(stereo not given in full)", "activity change, negative = inhibition": -12.1}
{"molecule": "C[C@@H]1CCN(C(=O)CC#N)C[C@H]1N(C)c1ncnc2[nH]ccc12", "activity change, negative = inhibition": 6.08}
{"molecule": "NC[C@@H]1O[C@@H](O[C@H]2[C@@H](O)[C@H](O[C@@H]3[C@@H](O)[C@@H](N)C[C@H](N)[C@H]3O[C@H]3O[C@H](CN)[C@@H](O)[C@@H](O)[C@H]3N)O[C@H]2CO)[C@H](N)[C@@H](O)[C@@H]1O", "activity change, negative = inhibition": -1.97}
{"molecule": "COCCCCC(=NOCCN)c1ccc(C(F)(F)F)cc1", "activity change, negative = inhibition": 3.82}
{"molecule": "Cc1[nH]c(C=C2C(=O)Nc3ccc(S(=O)(=O)Cc4c(Cl)cccc4Cl)cc32)c(C)c1C(=O)N1CCC[C@H]1CN1CCCC1", "activity change, negative = inhibition": 20.5}
{"molecule": "CON=C(C(=O)N[C@@H]1C(=O)N2C(C(=O)OCOC(=O)C(C)(C)C)=C(C=Cc3scnc3C)CS[C@H]12)c1csc(N)n1", "activity change, negative = inhibition": -2.1}
{"molecule": "O=C(NCc1ccccc1)c1csc(Nc2ccncn2)n1", "Potency": "inactive"}
{"molecule": "CC(C)=CC[C@@H](O)C1=CC(=O)c2c(O)ccc(O)c2C1=O", "activity change, negative = inhibition": -13.6}
{"molecule": "CO[C@H]1C(=O)[C@]2(C)[C@@H](OC)C[C@H]3OC[C@@]3(OC(C)=O)[C@H]2[C@H](OC(=O)c2ccccc2)[C@]2(O)C[C@H](OC(=O)[C@H](O)[C@@H](NC(=O)OC(C)(C)C)c3ccccc3)C(C)=C1C2(C)C", "activity change, negative = inhibition": 2.82}
{"molecule": "CCC(CC)[C@H](NC(C)=O)[C@@H]1[C@H](O)[C@@H](C(=O)O)C[C@@H]1N=C(N)N", "activity change, negative = inhibition": 5.14}
{"molecule": "Cc1nnc(C(C)C)n1C1C[C@H]2CC[C@@H](C1)N2CC[C@H](NC(=O)C1CCC(F)(F)CC1)c1ccccc1", "note": "(stereo not given in full)", "activity change, negative = inhibition": -6.95}
{"molecule": "Cc1c(O)cccc1C(=O)N[C@@H](CSc1ccccc1)[C@H](O)CN1C[C@H]2CCCC[C@@H]2C[C@@H]1C(=O)NC(C)(C)C", "activity change, negative = inhibition": -5.78}
{"molecule": "NC1CCC(Nc2nc(Nc3ccc(C(=O)N4CCCCC4)cc3)c3ncn(-c4cccc(F)c4)c3n2)CC1", "note": "(stereo not given)", "activity change, negative = inhibition": 0.816}
{"molecule": "COc1ncc(-c2ccc3nccc(-c4ccnnc4)c3c2)cc1NS(=O)(=O)c1ccc(F)cc1F", "Potency": "inactive"}
{"molecule": "Clc1ccc(-c2nc3sccn3c2C=NOCc2ccc(Cl)c(Cl)c2)cc1", "activity change, negative = inhibition": -3.51}
{"molecule": "CC1(C)CCC[C@@]2(C)[C@@H]1CC[C@@]1(C)OC(=O)C[C@H]21", "activity change, negative = inhibition": -5.24}
{"molecule": "COc1ccc(-c2oc3c(CC=C(C)C)c(OC4O[C@H](CO)[C@@H](O)[C@H](O)[C@@H]4O)cc(O)c3c(=O)c2OC2O[C@@H](C)[C@H](O)[C@@H](O)[C@@H]2O)cc1", "note": "(stereo not given in full)", "activity change, negative = inhibition": -2.85}
{"molecule": "CC1(C)O[C@H]2C[C@@H]3[C@H]4CCC5=CC(=O)C=C[C@]5(C)[C@@]4(F)[C@@H](O)C[C@]3(C)[C@]2(C(=O)CO)O1", "activity change, negative = inhibition": -1.99}
{"molecule": "COC(=O)C1=CO[C@@H](O)[C@@H]2C(CO)=CC[C@@H]12", "activity change, negative = inhibition": 2.27}
{"molecule": "Cc1ccccc1C(C(=O)NC1CCCCC1)N(C(=O)Cn1ccnc1C)c1cccc(F)c1", "note": "(stereo not given)", "Potency": "inactive"}
{"molecule": "CO[C@@H](C(=O)N1Cc2[nH]nc(NC(=O)c3ccc(N4CCN(C)CC4)cc3)c2C1)c1ccccc1", "activity change, negative = inhibition": -2.87}
{"molecule": "O=c1cc(-c2ccccc2)oc2cc(O)cc(O)c12", "activity change, negative = inhibition": -4.96}
{"molecule": "CC=CC[C@@H](C)C(=O)[C@H]1C(=O)N[C@@H](C(C)C)C(=O)N(C)CC(=O)N(C)[C@@H](CC(C)C)C(=O)N[C@@H](C(C)C)C(=O)N(C)[C@@H](CC(C)C)C(=O)N[C@@H](C)C(=O)N[C@H](C)C(=O)N(C)[C@@H](CC(C)C)C(=O)N(C)[C@@H](CC(C)C)C(=O)N(C)[C@@H](C(C)C)C(=O)N1C", "activity change, negative = inhibition": -4.26}
{"molecule": "Cc1c[nH]c(C=C2C(=O)Nc3ccccc32)c1CCC(=O)O", "activity change, negative = inhibition": 9.33}
{"molecule": "CC(=NNC(=S)N1CCC1)c1ccccn1", "activity change, negative = inhibition": -11.1}
{"molecule": "CC[C@@]1(O)C[C@H](O[C@H]2C[C@H](N(C)C)[C@H](O[C@H]3C[C@H](O)[C@H](O[C@H]4CCC(=O)[C@H](C)O4)[C@H](C)O3)[C@H](C)O2)c2c(cc3c(c2O)C(=O)c2c(O)cccc2C3=O)[C@@H]1C(=O)OC", "activity change, negative = inhibition": -5.75}
{"molecule": "N#CC(=C(N)Sc1ccccc1N)C(C#N)=C(N)Sc1ccccc1N", "activity change, negative = inhibition": -22.5}
